Our source for the AC50 values is PubChem BioAssay (EPA / NIEHS).

Active and inactive are the calls of the source. The calls were made as follows: active = hit-call score of the fitted dose curve at least 0.9, where 1 is the maximum; inconclusive = response in the unintended direction; inactive = score below 0.9.

For this assay, the system named is rat CYP3A1, gene 25642. The experiment in a line: NVS_ADME_rCYP3A1: NovaScreen (NVS) CYP450-related Enzyme Activity (ADME) Assay for rat CYP3A1 (AID 2283126). The procedure: NVS_ADME_rCYP3A1 is a biochemical, single-readout assay that uses extracted gene-proteins in a cell-free assay. Measurements were taken 0.5 hour after chemical dosing in a 96-well plate.NVS_ADME_rCYP3A1 is one of one assay component(s) measured or calculated from the NVS_ADME_rCYP3A1 assay. It is designed to make measurements of enzyme activity, a form of enzyme reporter, as detected with fluorescence intensity signals by Fluorescence technology.Data from the assay component NVS_ADME_rCYP3A1 was analyzed into 1 assay endpoint. This assay endpoint, NVS_ADME_rCYP3A1, was analyzed in the positive analysis fitting direction relative to Acetonitrile as the negative control and baseline of activity. Using a type of enzyme reporter, loss-of-signal activity can be used to understand changes in the enzymatic activity as they relate to the gene Cyp3a23/3a1. Furthermore, this assay endpoint can be referred to as a primary readout, because this assay has produced multiple assay endpoints where this one serves a enzymatic activity function. To generalize the intended target to other relatable targets, this assay endpoint is annotated to the cyp intended target family, where the subfamily is xenobiotic metabolism.
Binding assays used specific radioligands (tritiated, iodinated) with non-radioactive competitive displacement ligands in agonist or antagonist protocols (as indicated) and various reference compounds and inhibitors to titrate specific binding to receptors and transporters. Most enzyme assays (CYPs, kinases, phosphatases, proteases, HDACs) used recombinant protein and specific substrates (fluorescence mostly, some colorimetric and radioactive) and inhibitors, followed by a biochemical separation of substrate and product. All assays for the biochemical HTS were initially run in duplicate at a single concentration (10 uM for CYP450 assays and 25 uM for all others). Assay-chemical combinations meeting a pre-defined threshold (e.g., 30% inhibition and other criteria defined below) were then run in singleton concentration-response format with maximum concentration of 20 uM for CYPs and 50 uM for all others. Each assay was run with positive and negative controls, and concurrent controls on every plate. The follow-up (secondary) screen tested active chemical-pairs in concentration series, as well as a few additional assays not tested in the primary screen, some selected negative inactives, and several cases re-run in the concentration series for confirmatory purposes.
For the molecule `CC(C)(c1ccc(O)cc1)c1ccc(O)cc1`, the AC50 – broadly, the concentration at which the activity in the assay is half-maximal – was 9.88 µM (active).
As to `CCCCC(CC)CN1C(=O)C2C3C=CC(C3)C2C1=O` (stereo not drawn), the AC50 is 6.63 µM (active).
On to `S=C([S-])NCCNC(=S)[S-].[Mn+2]`, for which the AC50 was 7.1 µM (active).
Regarding `CSC(=O)c1cccc2nnsc12`, the AC50 was 4.28 µM (active).
With `C=CCOC(Cn1ccnc1)c1ccc(Cl)cc1Cl` (stereo not drawn), the AC50 was 0.729 µM (active).
On to `CCOC(=O)NCCOc1ccc(Oc2ccccc2)cc1`, for which the AC50 is 5.62 µM (active).
As to `CC(C)(C)[C@@H](O)[C@@H](Cc1ccc(Cl)cc1)n1cncn1`, the AC50 is 3.44 µM (active).
For `CN(C)C(=O)Nc1ccc(Cl)c(Cl)c1`, the half-maximal activity concentration (AC50) is 5.82 µM (active).
Then `N#CSCSc1nc2ccccc2s1`, with 10.1 µM (active).
Turning to `CCN(Cc1c(F)cccc1Cl)c1c([N+](=O)[O-])cc(C(F)(F)F)cc1[N+](=O)[O-]`, the AC50 was 6.19 µM (active).
`CCCCOCCOCCOCc1cc2c(cc1CCC)OCO2`: the AC50 is 5.03 µM (active).
Turning to `S=C(S)NCCNC(=S)S.[Mn+2].[S-]C([S-])=NCCN=C([S-])[S-].[Zn+2]`, the AC50 was 10 µM (active).
On to `Oc1ccc(C(c2ccc(O)cc2)C(Cl)(Cl)Cl)cc1`, for which the AC50 was 2.7 µM (active).
